The full data set covers some 8,800 targets. This sample favours those with a hit. About 0.5% of all pairs of compound and target were hits.
Assays:
Assay in all cases: log2 fold change, soluble protein after heating vs DMSO (PISA); higher = thermal stabilisation; K562 lysate, 10 uM; active = over 0.2 and 3.5 SD of the protein, either way, in both replicates (recomputed)
[1] = compound: CCCS(=O)(=O)Nc1ccc(F)c(C(=O)c2c[nH]c3ncc(-c4ccc(Cl)cc4)cc23)c1F [vemurafenib]
Method in brief: (§1)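 To prepare the extract, K562 pellets were dounce-homogenised in PBS pH 7.4 with 1 mM MgCl2, giving crude material at 1 mg/mL protein. This was treated with 10 μM compound for 30 min, then heated in aliquots for 3 min over 48°C-58°C before pooling and addition of NP-40 to 0.5% at 4°C. Centrifugation at 21,000xg for 90 min left soluble protein in the supernatant, which TMTpro 16plex LC-MS/MS quantified with equalised channel sums. Results are log-two fold changes in thermal stability compared with solvent controls, from duplicates.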

[2] = compound: CCCS(=O)(=O)Nc1ccc(F)c(C(=O)c2c[nH]c3ncc(Cl)cc23)c1F
Method in brief: as §1

[3] = compound: CCN(CCCOc1ccc2c(Nc3cc(CC(=O)Nc4cccc(F)c4)[nH]n3)ncnc2c1)CCOP(=O)(O)O [barasertib]
Method in brief: as §1

[4] = compound: CC[C@@H]1C(=O)N(C)c2cnc(Nc3ccc(C(=O)NC4CCN(C)CC4)cc3OC)nc2N1C1CCCC1
Method in brief: as §1

[5] = compound: CC[C@@H]1C(=O)N(C)c2cnc(Nc3ccc(C(=O)N[C@H]4CC[C@H](N5CCN(CC6CC6)CC5)CC4)cc3OC)nc2N1C(C)C [volasertib]
Method in brief: as §1

[6] = compound: CCn1c(C(=O)N(C2CC2)C2CC2)cc2c3c(ncn3C)c(Nc3cc(C)n(C)n3)nc21
Method in brief: as §1

[7] = compound: CCn1cc(-c2ccnc3[nH]c(-c4cccc(CN(C)C)c4)cc23)c(-c2ccc(NC(=O)N(C)C)cc2)n1
Method in brief: as §1

[8] = compound: CN1CCC(CNc2ccc3ncc(-c4cccc(OC(F)(F)F)c4)n3n2)CC1
Method in brief: as §1

[9] = compound: CN1CCN(CCOc2cc(OC3CCOCC3)c3c(Nc4c(Cl)ccc5c4OCO5)ncnc3c2)CC1 [saracatinib]
Method in brief: as §1

[10] = compound: CN1CCN(c2nc(C3=C(c4c[nH]c5ccccc45)C(=O)NC3=O)c3ccccc3n2)CC1 [sotrastaurin]
Method in brief: as §1

[11] = compound: CN1CC[C@H](c2c(O)cc(O)c3c(=O)cc(-c4ccccc4Cl)oc23)[C@H](O)C1 [alvocidib]
Method in brief: as §1

[12] = compound: CN1CCc2c(c3ccccc3n2Cc2ccc(C(=O)NO)cc2)C1 [Tubastatin A]
Method in brief: as §1

[13] = compound: CNC(=O)C1=CC=CC=C1NC2=NC(=NC=C2Cl)NC3=C(C=C(C=C3)N4CCOCC4)OC
Method in brief: as §1

[14] = compound: CNC(=O)c1ccc(Nc2ncc(C(F)(F)F)c(NCc3nccnc3N(C)S(C)(=O)=O)n2)cc1 [defactinib]
Method in brief: as §1

[15] = compound: CNc1nc(-c2ccc3c(N)n[nH]c3c2)cc(N2C[C@@H](C(=O)NC3CCCCC3)CC[C@H]2C)n1
Method in brief: as §1

[16] = compound: COC(=O)N[C@@H](C)CNc1nccc(-c2cn(C(C)C)nc2-c2cc(Cl)cc(NS(C)(=O)=O)c2F)n1 [encorafenib]
Method in brief: as §1

[17] = compound: COC(=O)[C@H](CCSC)NC(=O)C1=C(C=C(C=C1)NC[C@H](CS)N)C2=CC=CC=C2
Method in brief: as §1

[18] = compound: COc1cc(Nc2ncc3c(n2)-c2ccc(Cl)cc2C(c2c(F)cccc2OC)=NC3)ccc1C(=O)O [alisertib]
Method in brief: as §1

[19] = compound: COc1cc2nc(-c3cc(F)ccc3O)nc(N[C@@H]3CNC[C@H]3C(C)(C)O)c2cc1OC
Method in brief: as §1

[20] = compound: COc1cc2ncnc(Nc3ccc(F)c(Cl)c3)c2cc1OCCCN1CCOCC1 [gefitinib]
Method in brief: as §1

Measured: log2 fold change

SOAT1 (UniProt P35610)
Chain of UniProt P35610 (P35610 whole entry, looked up): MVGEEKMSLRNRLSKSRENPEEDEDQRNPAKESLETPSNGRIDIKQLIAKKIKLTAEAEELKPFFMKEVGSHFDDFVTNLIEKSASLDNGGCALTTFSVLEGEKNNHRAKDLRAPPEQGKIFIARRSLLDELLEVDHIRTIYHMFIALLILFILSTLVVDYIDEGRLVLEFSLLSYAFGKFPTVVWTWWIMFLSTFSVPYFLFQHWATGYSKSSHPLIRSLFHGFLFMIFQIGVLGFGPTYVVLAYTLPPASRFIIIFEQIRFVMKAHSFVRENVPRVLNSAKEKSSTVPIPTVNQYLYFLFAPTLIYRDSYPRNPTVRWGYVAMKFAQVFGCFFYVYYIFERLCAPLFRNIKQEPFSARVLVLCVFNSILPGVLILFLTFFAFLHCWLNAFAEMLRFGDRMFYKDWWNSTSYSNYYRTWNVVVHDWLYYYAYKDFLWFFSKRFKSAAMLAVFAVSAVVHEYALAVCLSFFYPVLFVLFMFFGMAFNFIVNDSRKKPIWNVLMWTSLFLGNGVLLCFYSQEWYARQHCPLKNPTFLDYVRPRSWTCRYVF
inactive: [1] 0.047 | [2] 0.055 | [3] 0.008 | [4] -0.003 | [5] -0.009 | [6] -0.061 | [7] -0.063 | [8] -0.062 | [9] 0.016 | [10] 0.019 | [11] -0.033 | [12] 0.086 | [13] 0.036 | [14] -0.022 | [15] -0.002 | [16] 0.065 | [17] 0.123 | [18] -0.014 | [19] -0.076 | [20] 0.047

STK4 (UniProt Q13043)
inactive: [1] 0.058 | [2] 0.047 | [3] 0.029 | [4] 0.002 | [5] -0.046 | [6] 0.023 | [7] -0.019 | [8] 0.168 | [9] 0.029 | [10] 0.199 | [11] 0.011 | [12] -0.095 | [13] 0.365 | [14] 0.231 | [15] 0 | [16] -0.073 | [17] -0.055 | [18] 0.051 | [19] 0.257 | [20] 0.002

SNRPD3 (UniProt P62318)
Chain of UniProt P62318 (P62318 whole entry, looked up): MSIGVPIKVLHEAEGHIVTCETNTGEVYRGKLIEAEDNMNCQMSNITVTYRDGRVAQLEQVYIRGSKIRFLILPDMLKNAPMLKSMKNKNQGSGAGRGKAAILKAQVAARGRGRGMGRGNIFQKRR
inactive: [1] 0.022 | [2] -0.012 | [3] -0.006 | [4] -0.049 | [5] -0.004 | [6] 0.052 | [7] -0.254 | [8] 0.135 | [9] 0.046 | [10] 0.024 | [11] -0.121 | [12] 0.014 | [13] -0.003 | [14] -0.046 | [15] -0.068 | [16] -0.014 | [17] 0.027 | [18] 0.017 | [19] 0.022 | [20] 0.052

STIM1 (UniProt Q13586)
inactive: [1] 0.003 | [2] 0.012 | [3] 0.036 | [4] -0.076 | [5] 0.006 | [6] 0.048 | [7] 0.259 | [8] -0.205 | [9] 0.003 | [10] -0.01 | [11] 0.008 | [12] -0.056 | [13] -0.041 | [14] -0.018 | [15] 0.024 | [16] 0.003 | [17] -0.016 | [18] 0.008 | [19] -0.106 | [20] -0.013

STK38 (UniProt Q15208)
active: [13] 0.912 | [14] 0.502
inactive: [1] -0.046 | [2] -0.012 | [3] 0.031 | [4] -0.112 | [5] -0.092 | [6] 0.019 | [7] 0.122 | [8] 0.002 | [9] -0.019 | [10] 0.02 | [11] 0.014 | [12] -0.056 | [15] -0.037 | [16] -0.033 | [17] 0.056 | [18] 0.003 | [19] 0.266 | [20] 0.005

SH3BGRL2 (UniProt Q9UJC5)
Chain of UniProt Q9UJC5 (Q9UJC5 whole entry, looked up): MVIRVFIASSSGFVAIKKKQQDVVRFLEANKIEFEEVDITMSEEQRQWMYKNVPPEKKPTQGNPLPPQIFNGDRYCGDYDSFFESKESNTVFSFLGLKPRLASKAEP
inactive: [1] -0.013 | [2] 0.021 | [3] 0.022 | [4] 0.076 | [5] 0.006 | [6] -0.007 | [8] -0.052 | [9] 0.014 | [10] 0.002 | [11] 0.067 | [12] 0.031 | [13] 0.05 | [14] 0.039 | [15] 0.061 | [16] -0.066 | [17] 0.027 | [18] -0.013 | [19] -0.001 | [20] -0.001
active: [7] 0.387

SLC25A32 (UniProt Q9H2D1)
inactive: [1] 0.053 | [2] 0.01 | [3] -0.012 | [4] -0.013 | [5] 0.002 | [6] -0.045 | [7] -0.129 | [8] 0.054 | [9] 0.029 | [10] 0.007 | [11] -0.05 | [12] 0.037 | [13] -0.01 | [14] 0.03 | [15] 0.052 | [16] 0.04 | [17] 0.01 | [18] 0.036 | [19] 0.001 | [20] -0.033

SLC25A25 isoform 3 (UniProt Q6KCM7)
Chain of UniProt Q6KCM7 (Q6KCM7 whole entry, looked up): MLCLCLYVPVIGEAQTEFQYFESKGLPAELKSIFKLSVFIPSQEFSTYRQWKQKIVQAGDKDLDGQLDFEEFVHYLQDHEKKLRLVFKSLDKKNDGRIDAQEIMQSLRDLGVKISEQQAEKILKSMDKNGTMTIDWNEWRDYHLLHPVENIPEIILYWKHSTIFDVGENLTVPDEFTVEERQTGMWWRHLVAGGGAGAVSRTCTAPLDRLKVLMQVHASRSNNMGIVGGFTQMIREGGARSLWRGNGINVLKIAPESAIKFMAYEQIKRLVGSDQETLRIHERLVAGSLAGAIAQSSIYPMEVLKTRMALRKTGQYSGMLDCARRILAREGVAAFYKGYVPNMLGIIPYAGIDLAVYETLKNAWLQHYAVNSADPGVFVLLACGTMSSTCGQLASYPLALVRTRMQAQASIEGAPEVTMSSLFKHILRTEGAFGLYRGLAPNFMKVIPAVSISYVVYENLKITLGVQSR
inactive: [1] -0.011 | [2] -0.012 | [3] 0.004 | [4] 0.012 | [5] 0.03 | [6] 0.007 | [7] -0.012 | [8] -0.053 | [9] 0.016 | [10] -0.016 | [11] 0.014 | [12] 0.015 | [13] 0.007 | [14] 0.029 | [15] 0.003 | [16] 0.035 | [17] 0.012 | [18] -0.011 | [19] 0.025 | [20] 0.037

SLC25A38 (UniProt Q96DW6)
Chain of UniProt Q96DW6 (Q96DW6 whole entry, looked up): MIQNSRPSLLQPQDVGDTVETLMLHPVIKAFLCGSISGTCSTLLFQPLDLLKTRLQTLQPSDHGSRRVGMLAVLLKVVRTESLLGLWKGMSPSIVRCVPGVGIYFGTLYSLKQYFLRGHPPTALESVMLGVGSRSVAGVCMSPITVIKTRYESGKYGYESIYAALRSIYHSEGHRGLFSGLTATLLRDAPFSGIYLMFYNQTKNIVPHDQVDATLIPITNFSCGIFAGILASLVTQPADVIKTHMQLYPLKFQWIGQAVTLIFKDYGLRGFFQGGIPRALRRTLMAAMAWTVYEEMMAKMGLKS
inactive: [1] 0.037 | [2] 0.013 | [3] -0.005 | [4] 0.209 | [5] 0.012 | [6] 0.015 | [7] -0.055 | [8] 0.067 | [9] -0.127 | [10] 0.07 | [11] -0.062 | [12] 0.014 | [13] -0.049 | [14] 0.074 | [15] 0.06 | [16] -0.038 | [17] 0.321 | [18] 0.044 | [19] 0.097 | [20] 0.094

SLC38A1 (UniProt Q9H2H9)
active: [7] -0.269
inactive: [1] 0.03 | [2] -0.007 | [3] 0 | [4] 0.035 | [5] 0.066 | [6] 0.008 | [8] 0.102 | [9] -0.002 | [10] 0.024 | [11] -0.111 | [12] 0.022 | [13] -0.026 | [14] -0.016 | [15] -0.054 | [16] 0.019 | [17] -0.045 | [18] -0.021 | [19] 0.011 | [20] 0.073

SPHK1 isoform 2 (UniProt Q9NYA1)
Chain of UniProt Q9NYA1 (Q9NYA1 whole entry, looked up): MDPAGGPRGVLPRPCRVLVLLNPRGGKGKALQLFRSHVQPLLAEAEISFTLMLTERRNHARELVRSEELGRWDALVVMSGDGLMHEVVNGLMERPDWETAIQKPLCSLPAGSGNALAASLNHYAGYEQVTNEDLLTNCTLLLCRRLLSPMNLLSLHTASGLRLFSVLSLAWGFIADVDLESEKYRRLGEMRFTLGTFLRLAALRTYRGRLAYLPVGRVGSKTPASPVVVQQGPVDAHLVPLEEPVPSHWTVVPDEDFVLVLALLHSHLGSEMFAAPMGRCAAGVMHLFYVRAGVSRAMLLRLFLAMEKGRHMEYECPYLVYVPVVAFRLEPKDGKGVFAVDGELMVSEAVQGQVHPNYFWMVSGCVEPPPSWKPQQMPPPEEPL
inactive: [1] -0.009 | [2] 0.034 | [3] 0.008 | [4] -0.051 | [5] -0.022 | [6] 0.171 | [7] -0.003 | [8] 0.056 | [9] 0.086 | [10] 0.029 | [11] 0.023 | [12] -0.114 | [13] 0.046 | [14] 0.076 | [15] -0.175 | [16] 0.018 | [17] 0.006 | [18] 0.045 | [19] 0.022 | [20] 0.069

SYNRG (UniProt Q9UMZ2)
Chain of UniProt Q9UMZ2 (Q9UMZ2 whole entry, looked up): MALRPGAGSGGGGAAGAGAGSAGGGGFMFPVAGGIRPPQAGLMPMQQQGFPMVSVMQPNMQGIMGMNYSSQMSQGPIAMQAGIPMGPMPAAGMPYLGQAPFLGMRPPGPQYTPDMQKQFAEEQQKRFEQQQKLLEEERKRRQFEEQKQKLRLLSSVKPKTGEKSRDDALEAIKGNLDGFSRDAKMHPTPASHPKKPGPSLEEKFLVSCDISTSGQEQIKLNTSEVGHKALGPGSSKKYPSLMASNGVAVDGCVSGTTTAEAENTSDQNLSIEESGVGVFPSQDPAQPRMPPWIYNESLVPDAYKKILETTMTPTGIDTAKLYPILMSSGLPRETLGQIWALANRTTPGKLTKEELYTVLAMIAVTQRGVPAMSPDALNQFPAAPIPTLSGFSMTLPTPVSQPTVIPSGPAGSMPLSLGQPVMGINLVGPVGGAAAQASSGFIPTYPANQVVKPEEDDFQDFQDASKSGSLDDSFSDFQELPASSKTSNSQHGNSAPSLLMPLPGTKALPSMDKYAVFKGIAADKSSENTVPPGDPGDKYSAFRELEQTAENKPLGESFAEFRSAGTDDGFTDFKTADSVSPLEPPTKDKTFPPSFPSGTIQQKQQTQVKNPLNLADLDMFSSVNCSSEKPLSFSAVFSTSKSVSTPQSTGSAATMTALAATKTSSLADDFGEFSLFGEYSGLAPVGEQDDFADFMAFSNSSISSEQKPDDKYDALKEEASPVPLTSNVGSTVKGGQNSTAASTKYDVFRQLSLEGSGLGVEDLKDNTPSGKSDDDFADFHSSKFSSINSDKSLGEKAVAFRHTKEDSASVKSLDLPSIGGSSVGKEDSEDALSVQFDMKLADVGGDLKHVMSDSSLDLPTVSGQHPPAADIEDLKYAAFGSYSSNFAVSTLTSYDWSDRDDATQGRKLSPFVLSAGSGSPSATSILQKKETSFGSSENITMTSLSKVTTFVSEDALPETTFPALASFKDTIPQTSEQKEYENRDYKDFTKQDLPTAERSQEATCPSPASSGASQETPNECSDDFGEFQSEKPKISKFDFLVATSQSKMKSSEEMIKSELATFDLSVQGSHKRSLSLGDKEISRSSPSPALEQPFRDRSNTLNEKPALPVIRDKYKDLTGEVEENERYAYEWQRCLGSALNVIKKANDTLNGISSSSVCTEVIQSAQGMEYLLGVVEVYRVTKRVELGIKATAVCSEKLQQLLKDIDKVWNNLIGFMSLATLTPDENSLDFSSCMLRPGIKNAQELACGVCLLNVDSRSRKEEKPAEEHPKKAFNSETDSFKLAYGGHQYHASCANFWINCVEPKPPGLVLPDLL
inactive: [1] -0.006 | [2] 0.022 | [3] 0.015 | [4] 0.037 | [5] 0 | [6] -0.019 | [7] 0.017 | [8] -0.1 | [9] 0.013 | [10] -0.009 | [11] 0.026 | [12] -0.016 | [13] -0.021 | [14] 0.015 | [15] 0.002 | [16] -0.004 | [17] 0.024 | [18] 0.033 | [19] 0.003 | [20] -0.006

SMIM12 (UniProt Q96EX1)
Chain of UniProt Q96EX1 (Q96EX1 whole entry, looked up): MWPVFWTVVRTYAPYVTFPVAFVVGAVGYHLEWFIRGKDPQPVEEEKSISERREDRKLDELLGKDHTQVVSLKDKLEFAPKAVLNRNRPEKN
active: [7] 0.355
inactive: [1] 0.023 | [2] 0.024 | [3] 0.106 | [4] 0.129 | [5] -0.004 | [6] 0.08 | [8] -0.269 | [9] 0.041 | [10] 0.025 | [11] 0.22 | [12] 0.007 | [13] 0.065 | [14] 0.025 | [15] 0.07 | [16] -0.067 | [17] -0.018 | [18] 0.018 | [19] -0.044 | [20] -0.033

SSBP3 (UniProt Q9BWW4)
Chain of UniProt Q9BWW4 (Q9BWW4 whole entry, looked up): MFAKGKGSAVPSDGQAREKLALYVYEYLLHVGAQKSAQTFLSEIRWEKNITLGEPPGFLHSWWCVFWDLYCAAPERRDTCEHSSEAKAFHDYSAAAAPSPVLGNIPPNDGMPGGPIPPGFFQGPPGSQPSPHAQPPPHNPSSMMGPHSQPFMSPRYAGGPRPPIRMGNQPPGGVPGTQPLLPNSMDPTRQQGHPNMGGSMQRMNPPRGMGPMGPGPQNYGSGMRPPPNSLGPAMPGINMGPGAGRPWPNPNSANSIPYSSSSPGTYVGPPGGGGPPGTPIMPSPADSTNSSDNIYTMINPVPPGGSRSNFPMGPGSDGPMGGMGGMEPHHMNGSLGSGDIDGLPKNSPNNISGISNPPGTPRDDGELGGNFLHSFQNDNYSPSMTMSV
inactive: [1] -0.02 | [2] -0.033 | [3] -0.049 | [4] -0.001 | [5] 0.008 | [6] 0.038 | [7] -0.03 | [8] -0.083 | [9] 0.068 | [10] -0.005 | [11] 0.028 | [12] 0.074 | [13] 0 | [14] 0.072 | [15] 0.008 | [16] 0.032 | [17] 0.02 | [18] 0.018 | [19] -0.016 | [20] -0.054

SSNA1 (UniProt O43805)
Chain of UniProt O43805 (O43805 whole entry, looked up): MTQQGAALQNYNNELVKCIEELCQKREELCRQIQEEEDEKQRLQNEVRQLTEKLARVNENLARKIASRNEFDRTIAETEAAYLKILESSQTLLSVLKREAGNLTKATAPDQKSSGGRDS
inactive: [1] -0.067 | [2] -0.022 | [3] 0.134 | [4] 0.075 | [5] 0.027 | [6] 0.016 | [7] -0.005 | [8] -0.002 | [9] 0.013 | [10] 0.004 | [11] 0.016 | [12] 0.038 | [13] 0.043 | [14] -0.036 | [15] 0.109 | [16] 0.023 | [17] -0.115 | [18] 0.027 | [19] -0.014 | [20] 0.013

SLC38A10 (UniProt Q9HBR0)
Chain of UniProt Q9HBR0 (Q9HBR0 whole entry, looked up): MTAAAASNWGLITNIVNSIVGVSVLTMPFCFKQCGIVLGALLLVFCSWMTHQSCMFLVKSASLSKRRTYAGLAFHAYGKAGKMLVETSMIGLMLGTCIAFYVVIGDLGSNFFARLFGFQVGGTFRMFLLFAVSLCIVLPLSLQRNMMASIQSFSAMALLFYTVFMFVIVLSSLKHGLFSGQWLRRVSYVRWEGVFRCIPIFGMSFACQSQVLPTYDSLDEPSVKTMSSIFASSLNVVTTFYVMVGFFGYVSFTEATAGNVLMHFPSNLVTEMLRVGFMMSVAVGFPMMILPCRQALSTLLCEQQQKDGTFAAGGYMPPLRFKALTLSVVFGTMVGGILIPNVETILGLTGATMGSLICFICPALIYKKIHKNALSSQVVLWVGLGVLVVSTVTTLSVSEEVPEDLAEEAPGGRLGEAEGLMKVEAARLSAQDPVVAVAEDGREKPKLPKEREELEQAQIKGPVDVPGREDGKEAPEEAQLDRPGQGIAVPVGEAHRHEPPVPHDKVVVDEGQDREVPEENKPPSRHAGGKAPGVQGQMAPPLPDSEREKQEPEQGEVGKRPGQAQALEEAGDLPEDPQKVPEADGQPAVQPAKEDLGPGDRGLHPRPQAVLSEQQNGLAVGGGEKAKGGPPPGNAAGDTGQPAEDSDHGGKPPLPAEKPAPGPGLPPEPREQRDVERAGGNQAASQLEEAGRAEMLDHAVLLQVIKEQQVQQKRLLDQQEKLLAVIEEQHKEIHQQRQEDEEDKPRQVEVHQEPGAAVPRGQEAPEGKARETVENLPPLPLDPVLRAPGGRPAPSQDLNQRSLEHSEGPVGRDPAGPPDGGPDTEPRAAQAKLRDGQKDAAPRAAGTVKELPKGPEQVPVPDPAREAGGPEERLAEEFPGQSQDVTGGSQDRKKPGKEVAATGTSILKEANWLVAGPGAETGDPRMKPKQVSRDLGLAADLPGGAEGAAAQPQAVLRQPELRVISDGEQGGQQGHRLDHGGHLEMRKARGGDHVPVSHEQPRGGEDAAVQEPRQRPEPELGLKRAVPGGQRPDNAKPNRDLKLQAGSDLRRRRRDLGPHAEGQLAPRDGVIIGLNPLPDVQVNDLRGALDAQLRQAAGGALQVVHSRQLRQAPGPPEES
inactive: [1] 0.1 | [2] -0.008 | [3] 0.014 | [4] 0.111 | [5] -0.015 | [6] -0.022 | [8] 0.022 | [9] 0.024 | [10] 0.015 | [11] -0.036 | [12] 0.074 | [13] -0.015 | [14] 0.023 | [15] 0.04 | [16] 0.037 | [17] -0.06 | [18] -0.032 | [19] 0.032 | [20] -0.046
active: [7] -0.229

Source: the supplement of paper PMC10849652
